From the supplement of paper PMC11732987, “Enantioselective OTUD7B fragment discovery through chemoproteomics screening and high-throughput optimisation” (Communications Chemistry, 2025)

Tests used:
Test in all cases: log2 ratio of Biotin-Ahx-Ub-VS probe labelling (fragment/DMSO); higher = less target engagement (more negative = stronger competition), active = hit call of the paper (q ≤ 0.05, log2 ratio ≤ -1)
Conditions in all cases: compound concentration: 200 uM; treatment time: 3 h
USP19 = target: T1, USP19 (UniProt O94966)
T1 sequence (whole entry): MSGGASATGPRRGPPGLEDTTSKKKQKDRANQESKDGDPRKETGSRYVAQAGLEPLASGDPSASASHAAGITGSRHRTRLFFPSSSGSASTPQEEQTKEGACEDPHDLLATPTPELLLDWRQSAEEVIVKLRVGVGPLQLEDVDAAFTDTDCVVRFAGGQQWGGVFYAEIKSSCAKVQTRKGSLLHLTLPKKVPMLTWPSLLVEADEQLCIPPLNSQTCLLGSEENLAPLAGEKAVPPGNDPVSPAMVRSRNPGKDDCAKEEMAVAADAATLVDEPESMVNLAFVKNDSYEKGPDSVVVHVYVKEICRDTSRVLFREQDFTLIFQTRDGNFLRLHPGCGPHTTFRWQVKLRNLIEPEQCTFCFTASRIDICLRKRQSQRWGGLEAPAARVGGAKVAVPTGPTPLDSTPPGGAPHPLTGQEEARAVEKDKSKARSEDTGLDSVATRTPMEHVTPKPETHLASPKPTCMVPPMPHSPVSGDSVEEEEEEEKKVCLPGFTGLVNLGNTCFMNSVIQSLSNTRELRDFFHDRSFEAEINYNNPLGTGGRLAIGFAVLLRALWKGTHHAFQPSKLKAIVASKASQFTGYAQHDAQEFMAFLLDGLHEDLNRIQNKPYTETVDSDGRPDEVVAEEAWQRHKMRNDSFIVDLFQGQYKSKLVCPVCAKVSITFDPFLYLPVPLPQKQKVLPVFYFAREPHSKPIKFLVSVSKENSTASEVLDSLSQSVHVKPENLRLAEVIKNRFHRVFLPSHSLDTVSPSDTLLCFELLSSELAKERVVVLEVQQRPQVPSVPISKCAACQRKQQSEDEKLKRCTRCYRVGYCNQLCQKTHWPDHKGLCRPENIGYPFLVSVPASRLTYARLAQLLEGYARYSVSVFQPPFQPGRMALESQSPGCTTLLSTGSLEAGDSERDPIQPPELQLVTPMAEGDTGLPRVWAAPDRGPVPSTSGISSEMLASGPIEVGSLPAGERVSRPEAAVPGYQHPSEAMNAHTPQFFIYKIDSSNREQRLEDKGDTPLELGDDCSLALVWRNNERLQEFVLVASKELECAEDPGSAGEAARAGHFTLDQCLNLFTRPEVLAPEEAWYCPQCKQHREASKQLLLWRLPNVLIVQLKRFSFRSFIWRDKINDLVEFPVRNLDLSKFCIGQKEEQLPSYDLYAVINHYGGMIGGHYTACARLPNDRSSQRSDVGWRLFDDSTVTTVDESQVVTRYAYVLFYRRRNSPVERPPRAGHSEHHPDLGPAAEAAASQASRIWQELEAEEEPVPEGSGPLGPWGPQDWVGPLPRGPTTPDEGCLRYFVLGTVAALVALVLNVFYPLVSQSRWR
Method in brief: (§1)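 HEK293T lysate, 495 µg per sample in Tris/CHAPS/IGEPAL buffer with protease inhibitors, was treated in triplicate with fragment at 200 µM or vehicle for 3 h and then with Biotin-Ahx-Ub-VS at 0.5 µM final for 1 h. Labelled DUBs were NeutrAvidin-enriched, digested with LysC and trypsin, and run by diaPASEF LC-MS/MS. Spectronaut label-free quantities were global-median-normalised, and values are average log2 fragment/vehicle ratios by unpaired t-test on proteins with ≥2 unique peptides.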

USP24 = USP24 (UniProt Q9UPU5)
Method in brief: as §1

USP25 = target: T2, USP25 (UniProt Q9UHP3)
T2 sequence (whole entry): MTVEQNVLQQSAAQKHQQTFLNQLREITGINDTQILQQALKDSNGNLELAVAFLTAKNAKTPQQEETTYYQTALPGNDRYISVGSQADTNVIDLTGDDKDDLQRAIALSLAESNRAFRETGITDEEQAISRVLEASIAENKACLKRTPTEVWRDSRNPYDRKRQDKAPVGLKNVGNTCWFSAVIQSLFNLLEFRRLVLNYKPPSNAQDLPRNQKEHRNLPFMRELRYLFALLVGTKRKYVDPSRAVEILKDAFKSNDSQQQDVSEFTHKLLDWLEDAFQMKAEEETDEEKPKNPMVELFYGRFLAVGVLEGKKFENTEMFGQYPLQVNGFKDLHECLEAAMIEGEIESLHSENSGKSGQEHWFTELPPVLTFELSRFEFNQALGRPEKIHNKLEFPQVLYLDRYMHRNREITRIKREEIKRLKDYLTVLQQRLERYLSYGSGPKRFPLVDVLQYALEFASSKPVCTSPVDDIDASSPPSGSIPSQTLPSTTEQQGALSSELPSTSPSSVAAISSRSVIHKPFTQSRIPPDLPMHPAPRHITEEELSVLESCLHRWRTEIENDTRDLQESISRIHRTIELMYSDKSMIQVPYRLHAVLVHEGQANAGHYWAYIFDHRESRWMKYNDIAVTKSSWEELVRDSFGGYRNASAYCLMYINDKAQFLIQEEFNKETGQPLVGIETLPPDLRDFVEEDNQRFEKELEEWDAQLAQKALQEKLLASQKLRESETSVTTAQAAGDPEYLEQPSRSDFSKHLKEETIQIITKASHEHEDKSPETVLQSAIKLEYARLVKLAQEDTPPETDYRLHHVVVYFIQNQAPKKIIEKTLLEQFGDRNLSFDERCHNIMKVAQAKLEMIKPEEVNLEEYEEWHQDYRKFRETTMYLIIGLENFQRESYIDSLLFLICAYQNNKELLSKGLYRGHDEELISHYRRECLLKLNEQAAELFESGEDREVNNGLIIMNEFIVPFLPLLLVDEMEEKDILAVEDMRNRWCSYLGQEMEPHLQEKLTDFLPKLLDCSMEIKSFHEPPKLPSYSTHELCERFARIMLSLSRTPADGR
Method in brief: as §1

USP28 = target: T3, USP28 (UniProt Q96RU2)
T3 sequence (whole entry): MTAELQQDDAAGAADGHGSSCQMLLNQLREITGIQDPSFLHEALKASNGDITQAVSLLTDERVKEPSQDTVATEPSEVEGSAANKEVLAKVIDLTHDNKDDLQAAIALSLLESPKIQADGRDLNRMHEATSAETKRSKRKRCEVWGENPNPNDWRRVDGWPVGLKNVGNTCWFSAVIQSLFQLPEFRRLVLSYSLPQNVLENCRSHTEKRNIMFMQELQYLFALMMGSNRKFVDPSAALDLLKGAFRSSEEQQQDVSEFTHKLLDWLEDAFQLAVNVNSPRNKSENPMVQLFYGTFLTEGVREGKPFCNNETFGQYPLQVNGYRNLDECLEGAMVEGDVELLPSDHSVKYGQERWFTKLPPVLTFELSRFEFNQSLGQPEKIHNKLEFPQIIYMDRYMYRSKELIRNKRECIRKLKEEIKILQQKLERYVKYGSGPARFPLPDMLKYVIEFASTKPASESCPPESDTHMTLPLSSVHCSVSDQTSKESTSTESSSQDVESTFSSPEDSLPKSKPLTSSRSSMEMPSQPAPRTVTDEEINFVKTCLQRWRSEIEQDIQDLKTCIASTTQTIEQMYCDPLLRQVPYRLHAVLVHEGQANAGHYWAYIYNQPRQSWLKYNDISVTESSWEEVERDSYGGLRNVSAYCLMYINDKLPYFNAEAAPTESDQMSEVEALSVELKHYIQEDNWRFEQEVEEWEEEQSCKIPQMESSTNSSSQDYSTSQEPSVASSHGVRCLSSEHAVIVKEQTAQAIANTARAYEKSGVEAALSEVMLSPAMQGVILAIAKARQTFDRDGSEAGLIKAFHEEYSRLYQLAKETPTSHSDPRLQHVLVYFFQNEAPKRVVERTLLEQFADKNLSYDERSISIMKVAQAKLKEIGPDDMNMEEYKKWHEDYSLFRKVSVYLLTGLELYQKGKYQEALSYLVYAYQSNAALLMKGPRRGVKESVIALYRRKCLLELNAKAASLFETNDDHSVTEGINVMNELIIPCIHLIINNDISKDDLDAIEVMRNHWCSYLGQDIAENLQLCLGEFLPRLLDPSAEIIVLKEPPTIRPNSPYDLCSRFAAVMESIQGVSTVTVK
Method in brief: as §1

Measured: log2 ratio of Biotin-Ahx-Ub-VS probe labelling

Sequence of USP24 (Q9UPU5 whole entry): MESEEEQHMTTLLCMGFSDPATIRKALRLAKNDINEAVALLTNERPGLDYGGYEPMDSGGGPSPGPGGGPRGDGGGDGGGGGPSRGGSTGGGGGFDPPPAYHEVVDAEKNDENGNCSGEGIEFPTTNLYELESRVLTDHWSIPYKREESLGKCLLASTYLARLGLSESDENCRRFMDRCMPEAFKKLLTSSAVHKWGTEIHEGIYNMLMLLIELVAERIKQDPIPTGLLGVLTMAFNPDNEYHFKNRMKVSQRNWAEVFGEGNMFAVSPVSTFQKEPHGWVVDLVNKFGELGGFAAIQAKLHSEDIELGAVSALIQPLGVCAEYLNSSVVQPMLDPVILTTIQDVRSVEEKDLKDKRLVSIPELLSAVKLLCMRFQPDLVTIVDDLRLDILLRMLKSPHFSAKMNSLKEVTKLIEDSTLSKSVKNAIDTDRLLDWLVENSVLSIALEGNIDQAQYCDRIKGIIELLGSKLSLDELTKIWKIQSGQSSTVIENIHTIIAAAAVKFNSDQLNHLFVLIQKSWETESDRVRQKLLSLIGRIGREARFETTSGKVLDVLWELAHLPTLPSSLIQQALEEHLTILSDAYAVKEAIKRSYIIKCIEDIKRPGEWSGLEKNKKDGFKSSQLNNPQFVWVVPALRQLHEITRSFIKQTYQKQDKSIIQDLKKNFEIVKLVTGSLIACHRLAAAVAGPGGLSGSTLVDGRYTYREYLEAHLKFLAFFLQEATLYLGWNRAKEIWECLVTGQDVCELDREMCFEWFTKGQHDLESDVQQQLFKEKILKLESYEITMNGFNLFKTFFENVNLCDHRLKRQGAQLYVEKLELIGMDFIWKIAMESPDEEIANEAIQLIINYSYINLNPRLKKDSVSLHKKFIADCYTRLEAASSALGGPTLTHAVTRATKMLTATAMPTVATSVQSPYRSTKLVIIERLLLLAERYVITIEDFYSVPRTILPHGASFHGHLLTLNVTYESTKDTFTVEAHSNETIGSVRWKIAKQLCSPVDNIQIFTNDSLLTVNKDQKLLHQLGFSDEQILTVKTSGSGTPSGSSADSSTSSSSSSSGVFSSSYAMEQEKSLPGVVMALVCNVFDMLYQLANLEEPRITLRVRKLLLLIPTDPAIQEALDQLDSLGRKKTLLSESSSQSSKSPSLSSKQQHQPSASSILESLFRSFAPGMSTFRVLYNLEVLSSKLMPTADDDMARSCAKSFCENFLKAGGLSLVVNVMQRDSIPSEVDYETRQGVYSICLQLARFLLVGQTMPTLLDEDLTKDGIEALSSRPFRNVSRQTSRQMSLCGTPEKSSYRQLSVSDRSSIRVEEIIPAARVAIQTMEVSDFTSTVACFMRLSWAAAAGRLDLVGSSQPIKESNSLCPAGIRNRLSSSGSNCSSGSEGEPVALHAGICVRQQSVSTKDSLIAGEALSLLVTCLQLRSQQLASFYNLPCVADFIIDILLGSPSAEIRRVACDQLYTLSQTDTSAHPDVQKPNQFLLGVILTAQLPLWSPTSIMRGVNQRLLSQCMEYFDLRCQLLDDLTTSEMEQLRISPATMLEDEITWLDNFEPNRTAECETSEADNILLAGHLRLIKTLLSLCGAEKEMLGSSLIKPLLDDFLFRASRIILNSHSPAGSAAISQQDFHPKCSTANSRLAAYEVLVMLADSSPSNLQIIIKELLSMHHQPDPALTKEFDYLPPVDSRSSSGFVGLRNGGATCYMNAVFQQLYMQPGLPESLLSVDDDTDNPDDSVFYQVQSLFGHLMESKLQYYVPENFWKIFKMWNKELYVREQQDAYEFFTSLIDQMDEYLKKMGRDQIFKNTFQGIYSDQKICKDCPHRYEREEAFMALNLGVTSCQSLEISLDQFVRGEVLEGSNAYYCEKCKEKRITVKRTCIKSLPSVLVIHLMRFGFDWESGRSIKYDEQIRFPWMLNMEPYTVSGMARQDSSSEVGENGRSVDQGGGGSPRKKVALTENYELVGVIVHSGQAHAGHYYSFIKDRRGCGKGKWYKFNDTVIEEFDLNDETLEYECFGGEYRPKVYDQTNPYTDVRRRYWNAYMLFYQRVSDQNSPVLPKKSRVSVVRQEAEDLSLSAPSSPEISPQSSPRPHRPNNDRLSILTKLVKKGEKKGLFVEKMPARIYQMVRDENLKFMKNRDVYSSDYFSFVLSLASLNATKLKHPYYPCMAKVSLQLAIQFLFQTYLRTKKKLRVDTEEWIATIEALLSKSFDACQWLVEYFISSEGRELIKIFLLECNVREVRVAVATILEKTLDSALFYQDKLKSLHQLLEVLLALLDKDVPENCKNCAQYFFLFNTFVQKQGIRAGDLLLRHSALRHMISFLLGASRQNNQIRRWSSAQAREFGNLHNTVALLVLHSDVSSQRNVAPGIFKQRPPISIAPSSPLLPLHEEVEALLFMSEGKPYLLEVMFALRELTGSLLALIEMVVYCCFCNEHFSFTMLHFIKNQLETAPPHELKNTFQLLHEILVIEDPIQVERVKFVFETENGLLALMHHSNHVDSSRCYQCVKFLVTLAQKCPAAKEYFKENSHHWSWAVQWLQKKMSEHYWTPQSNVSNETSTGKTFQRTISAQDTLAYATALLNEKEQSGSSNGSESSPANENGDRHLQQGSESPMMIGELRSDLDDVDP

O=C(CCl)NCCc1ccc(F)cc1
inactive: USP19 -0.131 | USP24 -0.0496 | USP25 -0.326 | USP28 -0.328
